The record followed here is PubChem BioAssay (Tox21).

Several values for one entry are separate records, joined by “and”; a condition that tells them apart may be missing. Equal entries are not always repeated. Records with an inconclusive call do not appear. Entries that show only a call come without a potency. Activity calls are given as the source filed them. Calls follow the shape of the full dose curve.
Potency is read from the fitted curve at half-maximal effect.

Chain of Thyrotropin receptor (Homo sapiens) (P16473 whole entry, looked up): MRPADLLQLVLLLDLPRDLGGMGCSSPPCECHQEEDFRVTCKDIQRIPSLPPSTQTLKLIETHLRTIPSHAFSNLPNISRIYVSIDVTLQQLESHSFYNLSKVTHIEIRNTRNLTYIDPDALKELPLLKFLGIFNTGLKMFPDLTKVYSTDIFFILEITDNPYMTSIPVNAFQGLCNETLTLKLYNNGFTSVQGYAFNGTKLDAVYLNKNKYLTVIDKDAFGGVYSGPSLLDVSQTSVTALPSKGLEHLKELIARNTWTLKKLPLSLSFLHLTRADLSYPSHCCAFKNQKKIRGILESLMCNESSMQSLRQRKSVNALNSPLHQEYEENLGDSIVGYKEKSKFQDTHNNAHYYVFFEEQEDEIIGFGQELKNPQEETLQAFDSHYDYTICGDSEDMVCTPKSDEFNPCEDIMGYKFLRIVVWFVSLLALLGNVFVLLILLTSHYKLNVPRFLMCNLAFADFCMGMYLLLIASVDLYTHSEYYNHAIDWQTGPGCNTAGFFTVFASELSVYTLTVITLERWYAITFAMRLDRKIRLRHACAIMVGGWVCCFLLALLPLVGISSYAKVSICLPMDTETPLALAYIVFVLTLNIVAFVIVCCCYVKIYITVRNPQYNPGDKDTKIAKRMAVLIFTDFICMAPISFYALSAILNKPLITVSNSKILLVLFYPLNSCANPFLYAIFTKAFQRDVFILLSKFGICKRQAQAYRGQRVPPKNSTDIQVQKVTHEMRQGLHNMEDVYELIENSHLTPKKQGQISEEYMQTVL

The assay concerns the target Thyrotropin receptor (Homo sapiens) (UniProt P16473). Description: qHTS assay to identify small molecule agonists of the thyroid stimulating hormone receptor (TSHR) signaling pathway (AID 1224843). Also: nearly all actives have a fitted effect of over 45% in size. The note with it: TSHR-HEK293 cells, cAMP HTRF, agonist mode, 30 min; series mostly up to 92.4 µM. The text has this:
National Center for Advancing Translational Sciences [NCATS]
NIH Chemical Genomics Center [NCGC]
U.S. Environmental Protection Agency [EPA]
National Institutes of Environmental Health Sciences [NIEHS]
National Toxicology Program [NTP]
U.S. Food and Drug Administration [FDA]
TSHR is the receptor for thyrotropin (thyroid stimulating hormone or TSH), a member of the glycoprotein hormone family. TSH is released by the anterior pituitary gland and is the main regulator of thyroid gland growth and development. Upon binding circulating thyrotropin, a G-protein signal cascade activates adenylyl cyclase and […] cAMP concentration is increased. cAMP is a key second messenger involved extensively in cellular signal transduction pathways associated with the majority of G-protein coupled receptors (GPCRs). The activation of these GPCRs by neurotransmitters, lipids, nucleotides, peptides and hormones results in the activation or the inhibition of plasma membrane-bound adenylate cyclase through heterotrimeric G-proteins. A cell-based TSHR assay was used to screen the Tox21 10K library for compounds that can modulate TSHR in agonist mode.
Tox21 Assay Protocol Summary:
TSHR-Hek293 cells were dispensed at 800 cells/4uL/well in 1536-well white plates using a Multidrop dispenser. […] The plates were incubated at room temperature for 30 min. 2.5 ul/well of cAMP-d2 and 2.5ul/well of anti-cAMP-cryptate was added respectively into the assay plates using a Flying Reagent Dispenser. After 1 hr incubation at room temperature, the fluorescence intensity in the plates was measured using an Envision plate reader. Each test compound was measured at 15 concentrations and in triplicates.
As for `FC(F)OC(F)(F)C(F)Cl` (stereo not given), the Potency entry was “inactive”. With `CCCN(CCC)c1c([N+](=O)[O-])cc(C(C)C)cc1[N+](=O)[O-]` the figure was 6.71 µM (active) and 12.2 µM (active); with `CC(C)C1(C)N=C(c2ncccc2C(=O)O)NC1=O` (stereo not given), “inactive”.

Consider `CCCCOC(=O)CCC(=O)OCCCC`, for which the Potency result was “inactive”. As for `COc1ccccc1N1CCNCC1`, the Potency entry was “inactive”.

In the case of `CC(=O)NNc1ccccc1`, the Potency result is “inactive”.

In the case of `CCOC(=O)c1cncn1C(C)c1ccccc1` (stereo not given), the Potency result is “inactive”. `CCCC[P+](CC)(CCCC)CCCC` (tested in a mixture with another compound): the Potency entry was “inactive”. Consider `CN1CC[C@]23c4c5ccc(O)c4O[C@H]2[C@@H](O)C=C[C@H]3[C@H]1C5`, for which the Potency entry is “inactive”. Under `O=C1c2ccccc2C(=O)N1SC(Cl)(Cl)Cl` stands 19.1 µM (active) and 12.2 µM (active). Under `O=C(O)CCCOc1ccc(Cl)cc1Cl` stands “inactive”; under `CC(C)c1ccc(NC(=O)N(C)C)cc1`, “inactive”.

Take `COc1ccc(C(O)(c2cncnc2)C2CC2)cc1` (stereo not given): the Potency entry was “inactive”. As to `NC(=O)CF`, the Potency entry is “inactive”.

In the case of `COCc1cnc(C2=NC(C)(C(C)C)C(=O)N2)c(C(=O)O)c1` (stereo not given), the Potency entry is “inactive”. With `CCCCCCCCP(=O)(O)O` the entry was “inactive”; with `COc1cc(CC#N)cc(OC)c1OC`, “inactive”; with `O=C=NC1CCCCC1`, “inactive”. Under `O=C(O)C(Cl)(Cl)Br` stands “inactive”; under `SCc1ccccc1`, “inactive”. With `CON(C)C(=O)Nc1ccc(Cl)cc1`, the Potency entry is “inactive”. With `CN(C)N` the entry was “inactive”; with `CC(Cl)C(=O)O` (stereo not given), “inactive”. With `CCCSP(=S)(OCC)Oc1ccc(SC)cc1` (stereo not given) the figure was 19.3 µM (active); with `CCCCCCCCCCCCN(C)C`, “inactive”; with `O=C(NC(=O)c1cc(F)c(F)cc1Cl)Nc1cc(F)ccc1N1CCC(C(=O)O)CC1`, “inactive”.

As to `CC(C)c1ccc(OP(=O)(Oc2ccc(C(C)C)cc2)Oc2ccc(C(C)C)cc2)cc1`, the Potency is 13.8 µM (active) and 15.4 µM (active) and 13.7 µM (active). For the compound `COc1cc(CC(C)N)c(OC)cc1Br` (stereo not given), the Potency entry was “inactive”.

Turning to `CC[N+]1(CCOC(=O)C(O)(c2ccccc2)c2ccccc2)CCCCC1`, the Potency entry was “inactive”. With `O=[N+]([O-])O[C@H]1CO[C@H]2[C@@H]1OC[C@H]2O[N+](=O)[O-]` the entry was “inactive”. Take `CCCCNC(=O)OCC#CI`: the Potency was 8.59 µM (active) and 4.33 µM (active). Regarding `CC(Cc1ccccc1)NCc1ccccc1Cl` (stereo not given), the Potency result was “inactive”. Under `NC(=S)c1c(Cl)cccc1Cl` stands “inactive”; under `O=C(O)c1ccc(=O)[nH]c1`, “inactive”; under `CC(C)(c1ccccc1)c1cc(-n2nc3ccccc3n2)c(O)c(C(C)(C)c2ccccc2)c1`, “inactive”. Under `C=CCN1C[C@H](C)N([C@H](c2ccc(C(=O)N(CC)CC)cc2)c2cccc(OC)c2)C[C@H]1C` stands “inactive”; under `CCNC(=O)NC(=O)/C(C#N)=N/OC`, “inactive”; under `CC[N+]1(C)CCCC(OC(=O)C(O)(c2ccccc2)c2ccccc2)C1` (stereo not given), “inactive”. On to `CCC(C)Cl` (stereo not given), for which the Potency entry was “inactive”. Under `Nc1cccc2ccccc12` stands “inactive”.
